Screening data as filed in PubChem BioAssay.
NF-kB neuron act = activators of NF-kB expression in neurons, primary screen, cell-based, HTS | 190,000 tested, 1.6% active | human neuronal cells, NF-kB reporter expression; active compounds read high | fold change at 12.5 µM; in the data active = fold change above about 3.3
ssDAF12 agonist = S. stercoralis DAF-12 nuclear receptor activators, primary screen, cell-based, luminescence, HEK293, GRIP1 co-expression, lit1-tk-luc. Nuclear hormone receptor DAF-12 (Strongyloides stercoralis). HEK293 ssDAF-12/GRIP1 lit1-tk-luc reporter; % of 3 µM dafachronic acid response. activation, % at 6.8 µM. 370,000 tested, 1% active. AID 652126, 2013;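 active = activation above the mean over all tested compounds plus 3 SD, cut at about 0.9% in these data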
hgDAF-12 ag = H. glycines DAF-12 receptor agonists, primary screen, cell-based, luminescence, HEK293, GAL4 fusion, UAS-luciferase | 370,000 tested, 1.8% active | HEK293 GAL4-hgDAF12 UAS-luciferase reporter, agonist luminescence; normalized to butyrate control | activation, % at 6.8 µM | Nuclear hormone receptor DAF-12 (Heterodera glycines), GAL4 fusion;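 active = activation above a cutoff set at the mean of all screened compounds plus 3 SD, cut at about 10% in these data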
hcDAF12 agonist = H. contortus DAF-12 nuclear receptor activators, primary screen, cell-based, luminescence, HEK293, lit1-tk-luc reporter | HEK293 hcDAF-12 lit1-tk-luc reporter; 0% DMSO, 100% Δ7-dafachronic acid | activation, % at 6.8 µM | 370,000 tested, 1.4% active | AID 652067, 2013;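 active = activation above the mean of all tested compounds plus 3 SD, cut at about 5.5% in these data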
APP 5'UTR act = activators of APP 5'UTR luciferase reporter, primary screen, SH-SY5Y cells | 190,000 tested, 1% active | SH-SY5Y APP 5'UTR luciferase reporter, luminescence; zero percent = DMSO vehicle wells | activation, % at 2 µM;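 active = activation above a set limit, based on mean plus 3 SD of controls, cut at about 140% in these data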
Hits are given with their value; n = inactive; x = not tested or not shown. Hits are enriched below; roughly 3.4% of the tested compounds scored in any of these assays.

SMILES	NF-kB neuron act	ssDAF12 agonist	hgDAF-12 ag	hcDAF12 agonist	APP 5'UTR act
Cn1c(/C(C#N)=C/c2ccc(O)cc2)nc2ccccc21	x	1.2	n	n	x
N#Cc1ccc2sn(-c3ccccc3)c(=O)c2c1	x	n	11.5	n	x
CCOc1ccc(NC(=O)c2ccccc2O)cc1	6.3	n	12	n	n
CC(=O)OCCCN(C)CC/C=C1/c2ccccc2CSc2ccccc21	x	1.0	n	n	x
O=C(NCCC1=CCCCC1)c1ccc([N+](=O)[O-])cc1	4.8	n	13	n	160
Cc1occc1C(=O)N/N=C/c1c[nH]c2ccccc12	n	x	x	x	142.7
O=C(NCc1ccco1)C1CCCN(S(=O)(=O)c2ccc([N+](=O)[O-])cc2)C1 (centres undefined)	x	n	n	n	x
c1ccc(N=NN2CCOCC2)cc1	x	n	n	n	x
COC(=O)[C@]12C[C@H](CC(=O)NCc3cccc4ccccc34)C(=O)N(Cc3ccc(Cl)cc3Cl)C1=C[C@H](C(C)(C)C)O[C@@H]2C	x	n	n	n	x
CC(=O)NCCC1CCN(C(=O)C2CCC(=O)N(C3CCCC3)C2)CC1 (centres undefined)	x	1.6	n	n	x
COc1ccc(NC(=O)Nc2nccs2)cc1	n	n	11	n	n
CCOc1cccc(C(=O)Nc2ccc3[nH]ncc3c2)c1	x	n	13	n	x
COCC(=O)Nc1nc2ccc(C)cc2s1	3.7	n	n	n	n
Nc1[nH]c(C(=O)c2ccccc2)c(-c2ccc(Cl)cc2)c1C(=O)NCCC1=CCCCC1	x	n	n	n	x
CCc1c(C)sc(NC(=O)c2cccs2)c1C#N	n	n	n	n	n
COc1ccc(C(=O)Nc2cccc(/C(C)=N\NC(=O)c3ccoc3C)c2)cc1OC	x	n	13	n	x
Clc1ccc2nc(N3CCCCC3)sc2c1	4.9	n	n	n	173
S=C(Nc1cccc(Cl)c1)OC1CCC12CCC(c1ccccc1)CC2 (centres undefined)	x	n	n	n	x
CN(CCc1ccccn1)C(=O)c1ccc2c(c1)ncn2C1CCCCC1	x	n	n	n	x
Cc1cc2ccccc2nc1-c1ccccc1F	x	n	n	n	x
COC1=C[C@H](C(=O)N[C@H]2CCCC[C@@H]2NC(C)=O)[C@H](C)[C@@H](c2ccccc2)CC1=O	x	n	n	n	x
c1ccc2c(c1)nnn1c3ccccc3nc21	5.3	x	x	x	147
COc1cccc(-c2nc3ccc([N+](=O)[O-])cc3o2)c1	3.4	n	n	n	144
O=C(Nc1cccc(F)c1)c1ccc2c(c1)OCO2	3.5	n	n	n	n
CCN(Cc1ccccc1)S(=O)(=O)c1cn(C)cn1	x	n	13	n	x
SMILES	NF-kB neuron act	ssDAF12 agonist	hgDAF-12 ag	hcDAF12 agonist	APP 5'UTR act
O=C(Nc1ccc2c(c1)Cc1ccccc1-2)c1ccccc1F	x	n	11	n	x
CC(=O)Nc1ccc(-c2cc(C(=O)O)c3cc4ccccc4cc3n2)cc1	x	1.8	n	5.9	x
CC(C)c1c(Cl)c(O)c(-c2ccccc2)c(=O)n1-c1ccc(F)cc1	n	n	n	5.7	n
Nc1ccc(-c2nc3ccc(C(=O)O)cc3s2)cc1	9.2	n	n	n	n
CCc1ccc2c(c1)/C(=N/N(C)C(=S)NC)C(=O)N2	n	n	n	6.4	n
COCC(=O)N(C[C@H]1[C@H](c2ccccc2)[C@@H](CO)N1C(=O)NC(C)C)C(C)C	x	n	n	n	x
Nc1ccc2c(c1Cl)C(=O)c1ccc(N)c(Cl)c1C2=O	x	1.1	n	n	x
Cc1cccc2c1CCC1CN(Cc3ccccc3)S(=O)(=O)N21 (centres undefined)	x	n	n	n	x
COc1ccc(Oc2nnc(C)c3ccccc23)cc1	3.47	n	n	n	n
Cc1cc(NCc2ccccn2)n2ncc(-c3ccccc3)c2n1	x	1.3	12.4	n	x
CCOC(=O)N1CCN(C(=O)C[C@H]2C(=O)N(CCCOC)C3=CCCCC[C@]32C(=O)OC)CC1	x	n	n	n	x
CN(C)c1ccc(N=Cc2ccco2)cc1	n	x	x	x	152.8
Cc1cc(-c2nnc(SCC(=O)Nc3cccc4ccccc34)n2N)n[nH]1	x	n	n	n	x
CN(C(=O)c1ccccc1OCC(=O)Nc1ccc(Br)cc1)c1ccccc1	x	1.0	n	n	x
COc1ccc(-c2cc3nc4c(c(=O)n3[nH]2)CCC4)cc1	n	n	n	n	n
COc1ccccc1CNC(=O)N1CCC(c2nc3ccc(Cl)cc3[nH]2)CC1	x	n	n	n	x
CCOC(=O)c1cc(C#N)c(SCc2ccc(C#N)cc2)nc1C	n	1.1	n	n	n
Cc1ccc(-c2nnc(-c3cccnc3)o2)cc1	x	n	n	n	x
COc1ccc(N2CCN(CCCNC(=O)COc3ccc(C)cc3)CC2)cc1	x	n	n	n	x
Cc1cccc(/C(N)=N/OC(=O)c2ccoc2C)c1	x	n	n	n	x
O=C(CN[C@@H](Cc1c[nH]c2ccccc12)C(=O)NCCc1c[nH]c2ccccc12)NC1CCCCC1	x	n	n	n	x
COC(=O)c1cc(-c2ccc(OC)c(OC)c2)c(=O)n2c1CCC2	x	n	n	n	x
O=c1[nH]c2ccccc2nc1/C=C/c1ccccc1	n	n	12	6.4	n
O=C(COc1c(Cl)cc(Cl)cc1Cl)N/N=C/c1ccc[nH]1	x	n	n	n	x
COC(=O)[C@]12C[C@H](CC(=O)NCC34CC5CC(CC(C5)C3)C4)C(=O)N(Cc3ccc(Cl)cc3Cl)C1=C[C@H](C(C)C)O[C@@H]2C1CC1	x	n	n	n	x
SMILES	NF-kB neuron act	ssDAF12 agonist	hgDAF-12 ag	hcDAF12 agonist	APP 5'UTR act
COc1ccc(/C=N/S(=O)(=O)c2cccs2)cc1	n	3.0	n	n	n
Cc1ccc(OCc2nnc(SCC(=O)Nc3cccc4ccccc34)n2Cc2ccco2)cc1	x	n	n	n	x
CC(=O)Nc1ccc(OCCC[n+]2ccccc2)cc1	n	n	n	n	n
COC(=O)N/N=C(\CCC(=O)O)c1cccs1	x	n	n	n	x
O=C(CSc1nc2ccccc2c(=O)n1-c1ccc(Cl)cc1)N/N=C/C=C/c1ccccc1[N+](=O)[O-]	n	n	n	5.8	n
Cc1cccc(C)c1NC(=O)Cn1nnc(-c2ccncc2)n1	x	n	n	n	x
Nc1c(C(=O)Nc2ccc(Cl)cc2)sc2nc(N3CCOCC3)c3c(c12)CCCC3	x	n	n	n	x
COc1cccc2cc(C(=O)OCC(=O)N3CC(C)OC(C)C3)c(=O)oc12 (centres undefined)	x	n	n	5.7	x
Cc1cc(=O)[nH]c(=S)n1-c1ccccc1	n	0.9	n	n	n
COc1ccccc1N=Nc1c(O)[nH]c2ccc(Br)cc12	x	1.0	n	6.4	x
CC(C)c1nnc(NC(=O)c2cccs2)s1	n	n	11.6	n	x
O=C(CSc1nnc(COc2ccccc2)n1Cc1ccco1)Nc1ccc2c(c1)OCO2	x	n	n	n	x
CCc1nn2cc(-c3ccccc3)nc2s1	5	n	n	n	153
